Source: ChEMBL document CHEMBL3988442, “University of Dundee, Small-Polar-MMV Screening Library” (2021)
In all, about 48,000 compounds went through this assay and about 13,000 (27%) showed an effect of 50% or more. This is one part of the list.

Each molecule was assayed on Wolbachia pipientis (assay: Anti-Wolbachia Cell-Based Screen). Settings: 5 µM.
Assay type: functional
Design: scale not given: in the data most compounds retested in dose-response had high values

In order of rising “Percent Effect” value:
1. Cc1nc(C)c(CN2CCOC(Cc3ccccc3Cl)C2)nc1C (stereo not given)  -25.93%
2. O=C(c1ccc2c(c1)CCC2)N1CCCCC1C1OCCO1 (stereo not given)  -21.29%
3. COc1ccc2cc(C3CN(C(=O)C4CCOCC4)CCO3)ccc2c1 (stereo not given)  -17.44%
4. CNC(=O)[C@@H]1C[C@H](N)CN1S(=O)(=O)c1cc(Cl)c(Cl)s1  -16.04%
5. CCCN1CC(C(=O)Nc2ccccn2)CC1=O (stereo not given)  -15.01%
6. CN1CCN(Cc2cn3c(n2)CN(C(=O)N2CCOCC2)CC3)CC1.O=C(O)C(F)(F)F.O=C(O)C(F)(F)F  -14.48%
7. O=C(O)C1c2nc[nH]c2CCN1Cc1ccc(-c2ccccc2)s1 (stereo not given)  -13.4%
8. Cn1cnc2cc(C(=O)NS(=O)(=O)c3ccc(F)cc3)ccc21  -13.37%
9. COc1ccc(-c2cccc(-c3ccn(CC4COCCO4)n3)c2)nn1 (stereo not given)  -12.89%
10. COc1ccc(NC(=O)NC(C)(C)c2noc(C)n2)cc1  -12.65%
11. Cc1c[nH]nc1C1CCN(S(=O)(=O)N(C)C)CC1  -12.28%
12. O=C(C1CCS(=O)(=O)CC1)N1CCC(c2ccc(F)cc2)C1 (stereo not given)  -11.81%
13. Cc1cccn2cc(CN3CCCC(c4noc(C5CC5)n4)C3)nc12 (stereo not given)  -10.66%
14. CC(C)S(=O)(=O)NCC1CCCN(C(=O)c2ccc3c(c2)CCC3)C1 (stereo not given)  -10.39%
15. O=C(O)C(F)(F)F.O=C(O)C(F)(F)F.c1cn2c(n1)CN(C1CCOCC1)CC(CN1CCCC1)C2 (stereo not given)  -10.3%
16. CCc1nc(CN2CCCN(C(=O)CC3CCCC3)CC2)cs1  -10.08%
17. CS(=O)(=O)CCOCCNc1ccc(C#N)cc1F  -9.887%
18. c1nc2n(c1CN1CCOCC1)CCN(C1CCOC1)CC2 (stereo not given)  -7.987%
19. O=C(c1ccc2[nH]nnc2c1)N1CCCC(n2cccn2)C1 (stereo not given)  -7.495%
20. Cc1nc(C2CCCN(c3ncc(Br)cn3)C2)no1 (stereo not given)  -7.201%
21. CCN(Cc1ccncc1)C1CCCN(Cc2ccc(F)cc2OC)C1 (stereo not given)  -6.511%
22. COc1ccc(C(C#N)NC(=O)CC2=CCCCC2)c(OC)c1 (stereo not given)  -6.467%
23. CNC(=O)[C@@H]1C[C@@H](N)CN1C1CCN(c2ccccc2F)CC1  -6.416%
24. O=C(O)C(F)(F)F.O=C(O)C(F)(F)F.c1c(CN2CCCC2)nc2n1CCN(CC1CC1)C2  -6.407%
25. COCc1nc(C)cc(Nc2ccc3c(c2)CC(=O)N3)n1  -4.999%
26. FC(F)(F)c1n[nH]c2c1CN(CCc1ccccn1)CC2  -4.323%
27. Cc1ccc2oc(C(=O)N3CCCC(n4nc(C)cc4C)C3)cc2n1 (stereo not given)  -4.167%
28. O=C(NCc1cn2c(n1)CN(CC1CCOCC1)CC2)C1CCC1.O=C(O)C(F)(F)F  -3.322%
29. C1CCN(CCOC2CCNCC2)C1  -3.216%
30. Cc1csc(N2CCCN(C(=O)C3(C#N)CCCCC3)CC2)n1  -2.808%
31. Cc1ccc(NC(=O)N2CCN(C(=O)CC3CCCC3)CC2)s1  -2.154%
32. COCc1c(Br)cccc1NC(=O)N(C)CCO  -0.915%
33. Cc1cncc(NCc2ccccc2N2CCOCC2)c1  0.5273%
34. COc1cccc(C(CO)NC(=O)Cc2ccc(F)c(Br)c2)c1 (stereo not given)  1.843%
35. CN(Cc1ccncn1)c1nccc(CCC(F)(F)F)n1  2.558%
36. COc1cc2c(cc1CN1C[C@@H](CN3CCOCC3)[C@@H](CO)C1)CCC2  3.11%
37. COc1ccc(OC)c(C2CCN(C(=O)C3CCOCC3)C2)c1 (stereo not given)  3.237%
38. Cc1cnc(-c2nc(-c3cccc(CN4CCOCC4)c3)no2)cn1  4.673%
39. c1cc(CN2CCCC(c3noc(C4CC4)n3)C2)no1 (stereo not given)  4.824%
40. CN(Cc1cn2c(n1)CN(C1CCOCC1)CC2)Cc1ccco1.O=C(O)C(F)(F)F.O=C(O)C(F)(F)F  4.973%
41. c1c(CN2CCCCC2)nc2n1CCN(CC1CC1)C2  5.412%
42. Cc1n[nH]cc1CNC(C(=O)N1CCOCC1)c1ccccc1 (stereo not given)  6.045%
43. Cc1c[nH]c(CN2CC[C@@]3(O)CCN(C(=O)C4CCCC4)C[C@H]3C2)n1  6.79%
44. O=C(CC1CC1)NCc1cn2c(n1)CN(C(=O)C1CCOCC1)CC2  7.38%
45. O=C1O[C@@H]2CN(Cc3cc4ccccc4o3)C[C@@H]2N1Cc1ccccn1  8.786%
46. O=C(NCc1ccccc1CO)Nc1ccc2c(c1)CCO2  11.78%
47. Cc1nc(CN2CCC3(CCCN(Cc4cnn(C)c4)C3)C2=O)cs1.O=C(O)C(F)(F)F.O=C(O)C(F)(F)F (stereo not given)  12.7%
48. Cc1cnc(CN2CCN(C(C)c3nc(C4CC4)no3)CC2)cn1 (stereo not given)  13.95%
49. O=C(C1CCC1)N1CCC(C(=O)N2CCC(c3ccc(F)cc3)C2)CC1 (stereo not given)  15.47%
50. COc1ccc(CN2CC[C@@H](N)[C@@H](OC)C2)cc1Cn1cncn1  18.6%
51. CN1CCC(Cc2noc(-c3cn(Cc4ccccc4Cl)nn3)n2)CC1  21.53%
52. c1c(CN2CCOCC2)nc2n1CCN(C1CCOCC1)C2  79.69%
53. O=C(c1ccc2[nH]nnc2c1)N1CC[C@H](O)[C@]2(CCCO2)C1  85.31%
54. Cc1cnc(-c2nc(C3CCCN(Cc4cccs4)C3)no2)cn1 (stereo not given)  85.43%
55. COc1ccc(C(C#N)NC(=O)Cc2ccc(F)c(F)c2)c(OC)c1 (stereo not given)  86.82%
56. Cc1cnc(-c2nc(C3CCCN(Cc4ccccc4C)C3)no2)cn1.Cl (stereo not given)  93.62%
57. c1c(CN2CCOCC2)nc2n1CCN(CC1CC1)C2  101.8%
58. O=C(O)C(F)(F)F.O=C(O)C(F)(F)F.c1c(CN2CCCC2)nc2n1CCN(C1CCOCC1)C2  102.1%
59. Cc1nc(CN2CCC3(CCN(Cc4cnn(C)c4)CC3)C2=O)cs1.O=C(O)C(F)(F)F.O=C(O)C(F)(F)F  102.9%
60. Cc1nc(CN2CCC3(CCN(Cc4cnn(C)c4)C3)C2=O)cs1 (stereo not given)  104.5%
61. Cc1nc(CN2CCC3(CCN(Cc4nccn4C)CC3)C2=O)cs1.O=C(O)C(F)(F)F.O=C(O)C(F)(F)F  106%
62. CN1CCN(Cc2cn3c(n2)CN(C2CCOCC2)CC3)CC1.O=C(O)C(F)(F)F.O=C(O)C(F)(F)F.O=C(O)C(F)(F)F  107%
63. O=C(c1ccc2[nH]nnc2c1)N1C[C@H](O)[C@]2(CCCO2)C1  107.9%
64. Cc1c[nH]nc1C1CCN(C(=O)C2CCCC2)C1 (stereo not given)  108.3%
65. Cc1cnc(-c2nc(C3CCN(Cc4ccccc4C)CC3)no2)cn1  126.9%
66. Cc1c[nH]nc1C1CCN(C(=O)CC2CCCC2)C1 (stereo not given)  140.5%
67. Cc1cnc(-c2nc(C3CCN(Cc4ccccc4Cl)CC3)no2)cn1  142.3%
68. O=C(c1ccc2c(c1)CCC2)N1CC[C@H](O)[C@]2(CCCO2)C1  143.9%
69. Cc1c[nH]nc1C1CCN(C(=O)C2CCOCC2)C1 (stereo not given)  146.2%
70. Cc1c[nH]nc1C1CCN(C(=O)C2CCC2)CC1  187.6%
